Screening results from PubChem BioAssay.
An excerpt weighted towards active compounds, which were near 32% of everything screened.
CYP2C9 activ = increases human cytochrome P450 2C9 activity. recombinant CYP2C9, luciferin-H conversion, luminescence; active compounds read high; factor 1 = untreated enzyme, 0 = blocked. activation factor at 5 µM. 1.4% of 96,000 active;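 active means activation factor of 2 or more for CYP2C9 at a 5 µM dose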;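 further: 0 = sulfaphenazole-blocked wells and 1 = vehicle-only wells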
PostGolgi yeast = growth inhibition of a yeast mutant, post-Golgi transport screen; 0.9% of 98,000 active; post-Golgi transport phenotypic cell assay; AID 739; inhibition, % at 10 µM;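 further: yeast cells grown in 1536-well plates; yeast grown about 18 h at 30C before absorbance read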
CYP2C9 inhib = blocks human cytochrome P450 2C9; P11712; CYP2C9 Supersomes, luciferin-H conversion, luminescence; inhibition, % at 5 µM; 20% of 96,000 active; AID 777;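 active means blocking of liver enzyme CYP2C9 beyond about 50% at 5 µM, limit read from the data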
CYP2C19 act = cytochrome P450 2C19 (human) activation | P33261 | recombinant CYP2C19, luciferin-H EGE luminescence; active compounds read high; 0 = fully inhibited enzyme, 1 = untreated enzyme | activation factor at 5 µM | 96,000 tested, under 10 active | AID 1025;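 active means activation factor of at least 2 at 5 µM in the primary screen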;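 further: 0 = wells with 2.5 mM tranylcypromine and 1 = vehicle-only wells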
Target sequence (P33261 whole entry, looked up): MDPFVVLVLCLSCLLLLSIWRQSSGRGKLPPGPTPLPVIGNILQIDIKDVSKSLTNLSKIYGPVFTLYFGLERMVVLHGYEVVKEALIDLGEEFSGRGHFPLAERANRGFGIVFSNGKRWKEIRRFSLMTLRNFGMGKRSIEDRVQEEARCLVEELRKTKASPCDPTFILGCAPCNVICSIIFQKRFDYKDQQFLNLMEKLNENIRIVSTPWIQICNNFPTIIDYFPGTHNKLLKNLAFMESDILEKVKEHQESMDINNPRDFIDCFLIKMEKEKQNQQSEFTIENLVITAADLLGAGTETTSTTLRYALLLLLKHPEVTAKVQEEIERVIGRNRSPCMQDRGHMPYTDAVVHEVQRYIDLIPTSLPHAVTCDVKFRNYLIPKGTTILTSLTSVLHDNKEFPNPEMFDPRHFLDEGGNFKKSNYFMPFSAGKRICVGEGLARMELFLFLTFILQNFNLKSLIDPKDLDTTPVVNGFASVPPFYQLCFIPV
CYP2C19 inhib = blocks human cytochrome P450 2C19; AID 778; inhibition, % at 5 µM; 21% of 96,000 active; P33261; CYP2C19 Supersomes, luciferin-H EGE luminescence, 30 min;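 active means CYP2C19 inhibition above a set limit at 5 µM in the primary screen, cut at about 50% in these data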;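 further: plate controls were negative control wells for no effect and 2.5 mM tranylcypromine positive control for full effect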
PostGolgi ctrl = yeast control strain growth, post-Golgi counter-screen. inhibition, % at 10 µM. efflux-deficient yeast background strain, growth absorbance A615, 16 h. 5% of 98,000 active
An asterisk follows results filed as active. Unless noted, no stated cut-off is given here; in the data, active means inhibition above about 30%; inactive means the rest.

What do the screens show for `O=C(O)c1cccc(CSc2nnc(-c3ccco3)o2)c1`?
CYP2C9 activ: 1.1; PostGolgi yeast: -1; CYP2C9 inhib: -8; CYP2C19 act: 1.1; CYP2C19 inhib: -5; PostGolgi ctrl: 13

What do the screens show for `CC(C)(C)C1=C(C#N)C(c2ccc3c(c2)OCO3)C(C#N)=C(N)O1` (stereo unspecified)?
CYP2C9 activ: 0.1; PostGolgi yeast: 3; CYP2C9 inhib: 90*; CYP2C19 act: 0.1; CYP2C19 inhib: 89*; PostGolgi ctrl: -1

Results for CCC(C)Cn1c(C(C)O)nc2ccccc21 (stereo unspecified) ?
CYP2C9 activ: 0.8; PostGolgi yeast: 2; CYP2C9 inhib: 17; CYP2C19 act: 1; CYP2C19 inhib: 1; PostGolgi ctrl: 2

How did CCOC(=O)c1c(C)[nH]c(C(=O)CN2C(=O)NC(CC)(c3ccccc3)C2=O)c1C (stereo unspecified) do in these assays?
CYP2C9 activ: 0.3; PostGolgi yeast: -8; CYP2C9 inhib: 67*; CYP2C19 act: 0.4; CYP2C19 inhib: 64*; PostGolgi ctrl: -3

Results for COC(=O)Cc1cc(=O)n2[nH]c(SC)nc2n1 ?
CYP2C9 activ: 0.4; PostGolgi yeast: 1; CYP2C9 inhib: 64*; CYP2C19 act: 0.8; CYP2C19 inhib: 22; PostGolgi ctrl: 2

How did O=C(NC1CCCCC1)N1CCCCCCC1 do in these assays?
CYP2C9 activ: 1; PostGolgi yeast: 10; CYP2C9 inhib: -1; CYP2C19 act: 0.9; CYP2C19 inhib: 10; PostGolgi ctrl: -2

How did Cc1[nH]n(-c2ccccc2)c(=O)c1/C=N/c1ccccn1 do in these assays?
CYP2C9 activ: 0.9; PostGolgi yeast: 1; CYP2C9 inhib: 8; CYP2C19 act: 0.9; CYP2C19 inhib: 8; PostGolgi ctrl: -3

What do the screens show for `COc1ccc(NC(=O)C(C)N2c3cccc4cccc(c34)S2(=O)=O)cc1` (stereo unspecified)?
CYP2C9 activ: 0.5; PostGolgi yeast: 8; CYP2C9 inhib: 50; CYP2C19 act: 0.3; CYP2C19 inhib: 67*; PostGolgi ctrl: -1

How did CC(=O)Nc1cccc(NS(=O)(=O)Cc2ccc(Cl)cc2)c1 do in these assays?
CYP2C9 activ: 1.3; PostGolgi yeast: 7; CYP2C9 inhib: -26; CYP2C19 act: 0; CYP2C19 inhib: 96*; PostGolgi ctrl: 12

How did CC(C)C(c1nnnn1C1CCCCC1)N1CCN(c2ncccn2)CC1 (stereo unspecified) do in these assays?
CYP2C9 activ: 0.4; PostGolgi yeast: 51*; CYP2C9 inhib: 60*; CYP2C19 act: 0.7; CYP2C19 inhib: 27; PostGolgi ctrl: 83*

Results for CCOCc1cc(C)[nH]c(=O)c1C#N ?
CYP2C9 activ: 1; PostGolgi yeast: 6; CYP2C9 inhib: 4; CYP2C19 act: 1; CYP2C19 inhib: 5; PostGolgi ctrl: 1

How did COc1ccc(NC(=O)CNS(=O)(=O)c2cccc3nonc23)c(OC)c1 do in these assays?
CYP2C9 activ: 0.3; PostGolgi yeast: 1; CYP2C9 inhib: 74*; CYP2C19 act: 0.3; CYP2C19 inhib: 72*; PostGolgi ctrl: 3

How did Cc1cc(Cl)c(S(=O)(=O)NCc2ccncc2)cc1OCC(N)=O do in these assays?
CYP2C9 activ: 0.8; PostGolgi yeast: -5; CYP2C9 inhib: 16; CYP2C19 act: 0.6; CYP2C19 inhib: 45; PostGolgi ctrl: 12

What do the screens show for `COc1ccc(NC(=O)CCN2CCC(C)CC2)cc1`?
CYP2C9 activ: 0.9; PostGolgi yeast: -6; CYP2C9 inhib: 7; CYP2C19 act: 0.9; CYP2C19 inhib: 8; PostGolgi ctrl: 11

Results for CC1CC(C)CN(C(=O)c2ccccc2Nc2ccc(SC(F)F)cc2)C1 (stereo unspecified) ?
CYP2C9 activ: 0.2; PostGolgi yeast: -6; CYP2C9 inhib: 76*; CYP2C19 act: 0.2; CYP2C19 inhib: 81*; PostGolgi ctrl: 9

What do the screens show for `COC(=O)c1ccccc1NC(NC(=O)c1ccco1)C(=O)c1ccc(C)cc1` (stereo unspecified)?
CYP2C9 activ: 0.4; PostGolgi yeast: -6; CYP2C9 inhib: 58*; CYP2C19 act: 0.8; CYP2C19 inhib: 18; PostGolgi ctrl: -7

Results for Cc1cccc(S(=O)(=O)c2c(N)n(/N=C/c3ccco3)c3nc4ccccc4nc23)c1 ?
CYP2C9 activ: 0.1; PostGolgi yeast: 6; CYP2C9 inhib: 86*; CYP2C19 act: 0.4; CYP2C19 inhib: 61*; PostGolgi ctrl: 32*

What do the screens show for `O=C(Nc1ccccc1-c1ccccc1)C12CC3CC(CC(C3)C1)C2`?
CYP2C9 activ: 1; PostGolgi yeast: 13; CYP2C9 inhib: 3; CYP2C19 act: 0.8; CYP2C19 inhib: 19; PostGolgi ctrl: 18

Results for O=C(Nc1nc(-c2ccccc2)cs1)C1COc2ccccc2O1 (stereo unspecified) ?
CYP2C9 activ: 0.7; PostGolgi yeast: 4; CYP2C9 inhib: 35; CYP2C19 act: 0.8; CYP2C19 inhib: 23; PostGolgi ctrl: 18

What do the screens show for `O=c1ccc2c(o1)/C(=C/C=C(Cl)Cl)CCC2`?
CYP2C9 activ: 1.1; PostGolgi yeast: -2; CYP2C9 inhib: -7; CYP2C19 act: 1.1; CYP2C19 inhib: -5; PostGolgi ctrl: 13

What do the screens show for `Nc1ncnc2nc(N3CCN(C(=O)c4ccccc4)CC3)[nH]c12`?
CYP2C9 activ: 0.8; PostGolgi yeast: 2; CYP2C9 inhib: 21; CYP2C19 act: 0.7; CYP2C19 inhib: 31; PostGolgi ctrl: 0

What do the screens show for `CC(C)OCCCNC(=O)C1CCC(=O)N1C(C)C` (stereo unspecified)?
CYP2C9 activ: 1.1; PostGolgi yeast: 2; CYP2C9 inhib: -8; CYP2C19 act: 1.1; CYP2C19 inhib: -7; PostGolgi ctrl: 0

Results for O=C(Nc1ccc2c(c1)OCO2)Nc1ccc(Cl)cc1Cl ?
CYP2C9 activ: 0.9; PostGolgi yeast: -6; CYP2C9 inhib: 10; CYP2C19 act: 0.8; CYP2C19 inhib: 19; PostGolgi ctrl: 5

What do the screens show for `Cc1cccc(NS(=O)(=O)c2ccc(C3CCCCC3)cc2)c1`?
CYP2C9 activ: 0.6; PostGolgi yeast: -5; CYP2C9 inhib: 44; CYP2C19 act: 0.3; CYP2C19 inhib: 69*; PostGolgi ctrl: 50*

How did CCOC(=O)N1CCC(N2C(=O)c3ccccc3C2Nc2cc(Cl)c(OC)cc2OC)CC1 (stereo unspecified) do in these assays?
CYP2C9 activ: 0.4; PostGolgi yeast: -25; CYP2C9 inhib: 60*; CYP2C19 act: 0.7; CYP2C19 inhib: 30; PostGolgi ctrl: 6

Results for COc1cccc(-c2nc3ccccc3c(=O)o2)c1 ?
CYP2C9 activ: 0.8; PostGolgi yeast: 3; CYP2C9 inhib: 20; CYP2C19 act: 0.9; CYP2C19 inhib: 8; PostGolgi ctrl: 4

Results for Cc1oc2c(c1C(=O)NCCO)CCCC2 ?
CYP2C9 activ: 1; PostGolgi yeast: -1; CYP2C9 inhib: -2; CYP2C19 act: 1; CYP2C19 inhib: -3; PostGolgi ctrl: -11

Results for CC(C)C(NC(=O)C12CC3CC(CC(C3)C1)C2)C(=O)O (stereo unspecified) ?
CYP2C9 activ: 0.9; PostGolgi yeast: -3; CYP2C9 inhib: 5; CYP2C19 act: 1; CYP2C19 inhib: 0; PostGolgi ctrl: 3

What do the screens show for `C=CCNC(=O)CN(c1ccc(OC)cc1OC)S(C)(=O)=O`?
CYP2C9 activ: 1; PostGolgi yeast: -5; CYP2C9 inhib: -5; CYP2C19 act: 0.8; CYP2C19 inhib: 17; PostGolgi ctrl: 9

What do the screens show for `Cc1ccccc1-c1nnc(SCC(=O)Nc2ccc3c(c2)OCCO3)n1N`?
CYP2C9 activ: 0.3; PostGolgi yeast: 24; CYP2C9 inhib: 73*; CYP2C19 act: 0.6; CYP2C19 inhib: 40; PostGolgi ctrl: -7
